Source: PubChem BioAssay (NCI)
Compounds without any hit were thinned out: in the full panel of roughly 79,000, 15% have a hit. Rule as the data show it: active = growth inhibition above about 70%; inactive = the rest.

Assays:
[1] = NCI Yeast Anticancer Drug Screen. Data for the rad50 strain (AID 155);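 also: 0% = growth of vehicle-only cultures of the same strain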; settings: S. cerevisiae rad50 strain growth inhibition; at 50.0 µM; active compounds read high
Outline: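 Vehicle-treated cultures provide the reference for the growth inhibition reported for compound-exposed, repair-deficient yeast.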

[2] = NCI Yeast Anticancer Drug Screen. Data for the mec2-1 strain (AID 157); settings: S. cerevisiae mec2-1 strain, at 50.0 µM, active compounds read high
Outline: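 mec2-1 yeast strain, carrying an alteration in DNA damage repair or cell cycle control, was exposed to compounds; growth inhibition was measured relative to vehicle-treated controls.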

[3] = NCI Yeast Anticancer Drug Screen. Data for the sgs1 mgt1 strain (AID 161);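 also: 0% = growth of cultures given vehicle only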; settings: S. cerevisiae sgs1 mgt1 strain, at 50.0 µM, active compounds read high
Outline: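 This yeast growth screen uses a strain with defined DNA-repair lesions; compound-treated growth is compared with vehicle-treated growth.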

[4] = NCI Yeast Anticancer Drug Screen. Data for the cln2 rad14 strain (AID 165);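 also: 0% = growth equal to vehicle treated cultures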; settings: S. cerevisiae cln2 rad14 strain, at 50.0 µM, active compounds read high
Outline: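 Yeast carrying cln2 and rad14 alterations (cell cycle control and DNA damage repair) were exposed to compounds. Growth inhibition was measured against vehicle-treated controls.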

[5] = NCI Yeast Anticancer Drug Screen. Data for the bub3 strain (AID 167); settings: S. cerevisiae bub3 mutant strain, at 50.0 µM, active compounds read high
Outline: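 Mutant yeast screening strain plus compound; vehicle-treated cultures serve as the 0% inhibition reference.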

[6] = NCI Yeast Anticancer Drug Screen. Data for the mlh1 rad18 strain (AID 175); settings: S. cerevisiae mlh1 rad18 strain growth inhibition; at 50.0 µM; active compounds read high
Outline: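 Growth inhibition of the yeast strain was measured after compound exposure and expressed relative to vehicle-treated controls. The strain carries defined defects in DNA damage repair.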

Measured: growth inhibition

CCOC(=O)CS
inactive: [1] 11.2% | [2] -6.5% | [3] -15.6% | [4] 5.7% | [5] 20.6% | [6] 22.6%

COc1ccc2c(c1OC)C1(CCN(C)C)CC(O)CCC1C=C2 (stereo unspecified)
inactive: [1] 20.4% | [2] 7.95% | [3] 5.75% | [4] -4.6% | [5] 13.2% | [6] 18.1%

COC(=O)C1(C)CCCC2(C)c3cc(OC)ccc3C(=O)C(Cl)C12 (stereo unspecified)
inactive: [1] 7.8% | [2] 0.15% | [3] 6.45% | [4] -13.8% | [5] 26.4% | [6] 5.7%

c1cc2nc(c1)CSCCCCCCCSC2
inactive: [1] 2.05% | [2] 45% | [3] 30.2% | [4] -3.45% | [5] 52.4% | [6] 23.2%

O=c1nc(N2CCCCCCC2)ccn1C1OC(CO)C(O)C1O (stereo unspecified)
inactive: [1] 4.85% | [2] 14.6% | [3] 8.95% | [4] 6.75% | [5] 6.85% | [6] 8.5%

CC(C)C(CN)(c1ccccc1)c1ccccc1
inactive: [1] -4.4% | [2] -7.75% | [3] -8.85% | [4] -59% | [5] -3.3% | [6] -10.9%

COc1cc2c3cc1Oc1c(OC)c(OC)cc4c1C(Cc1ccc(O)c(c1)Oc1ccc(cc1)CC3N(C)CC2)CN(C)C4 (stereo unspecified)
inactive: [1] -17.6% | [2] -37.9% | [3] -3.6% | [4] -17.4% | [5] 3.35% | [6] 25.1%

CC1=CCCCC1
inactive: [1] 3.85% | [2] 2.8% | [3] -1.35% | [4] -5.1% | [5] 8.65% | [6] -7.25%

O=C(OCc1ccc(Cl)cc1Cl)OCc1ccc(Cl)cc1Cl
inactive: [1] 7.55% | [2] -0.9% | [3] -3.7% | [4] -31.7% | [5] 19.2% | [6] 37.4%

COC(=O)C1CN=CN1CCc1ccccc1 (stereo unspecified)
inactive: [1] -2.05% | [2] -10.6% | [3] 5.25% | [4] 12.4% | [5] 2.5% | [6] 45.8%

O=c1[nH]c2cc(Cl)ccc2nc1/C(=N\O)C(O)c1ccc(Cl)cc1Cl (stereo unspecified)
inactive: [1] -9.9% | [2] -24.4% | [3] -0.35% | [4] 20.6% | [5] -5.6% | [6] -13.2%

CCOc1ccc2c(c1)nc1ccccc1[n+]2C
inactive: [1] 21.6% | [2] 15.4% | [3] 22% | [4] 25.5% | [5] 52.4% | [6] 39.9%

O=P(c1ccccc1)(c1ccccc1)c1ccccc1OCc1cccc(COc2ccccc2P(=O)(c2ccccc2)c2ccccc2)n1
inactive: [1] -7.05% | [2] -7.5% | [3] -11.7% | [4] -21.9% | [5] -2.6% | [6] 31.1%

COc1ccc(Cc2nnc(SC)n2-c2ccc(F)cc2)cc1OC
inactive: [1] 8.7% | [2] -8.25% | [3] 21% | [4] 6.15% | [5] 25.2% | [6] 16.6%

O=Cc1cc(Cl)cc(Cl)c1
inactive: [1] 5% | [2] -18.1% | [3] 0.85% | [4] 8.7% | [5] 8.95% | [6] 6.55%

OC1COC2CC(Nc3ccccn3)OC12 (stereo unspecified)
inactive: [1] -36.8% | [2] -41.2% | [3] -15.8% | [4] 0% | [5] -10.2% | [6] -13.6%

CC(COc1ccccc1)OC(=O)CCl (stereo unspecified)
inactive: [1] 0.75% | [2] 5.6% | [3] -6.65% | [4] -16.9% | [5] -16.5% | [6] 27.6%

CN1C(=O)C(O)CC1c1ccccc1C(F)(F)F (stereo unspecified)
inactive: [1] 11.7% | [2] 4.2% | [3] 31.2% | [4] 17.9% | [5] 5.05% | [6] -30.6%

Cc1ccc(S(=O)(=O)OC(F)(F)C(F)(F)F)cc1
inactive: [1] 7.8% | [2] 5.05% | [3] 7.95% | [4] -8.15% | [5] -4.05% | [6] 5.5%

O=C(O)c1ccccc1C(=O)OCC1CCCc2ccccc21 (stereo unspecified)
inactive: [1] 11.7% | [2] 45.7% | [3] 41.5% | [4] -100% | [5] 43.5% | [6] 46%

CC1OC(C)(Cc2ccccc2)OC1C (stereo unspecified)
inactive: [1] 3.95% | [2] -13.9% | [3] -9.2% | [4] -59% | [5] -7.1% | [6] -8.95%
